Data taken from PubChem BioAssay.
The other results are listed elsewhere or left out. Activity calls are given as the source filed them.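 How the source made its calls, unless noted: active means at 20 µM dose, 40% or more inhibition averaged across four replicates; inactive means the rest.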

How the values were obtained:
[1] = Peg3 promoter reporter inhibitors, retest, confirmation, cell-based, HeLa, luciferase reporter, single concentration (AID 602417); conditions: HeLa PEG-Prom luciferase reporter, luminescence, overnight; at 20 µM; stronger effect = higher value
PEG-3 [2] = biological target: PEG-3 (UniProt Q6IN02); assay: Peg3 promoter luciferase inhibitors, potency, dose response, cell-based, HeLa, CREF/GAPDH counter-screen panel (AID 624167); conditions: CREF/GAPDH counter-screens; HeLa PEG-Prom luciferase reporter, overnight, run 1, dose range 1, at 100 µM (top of the series) unless noted
Chain of PEG-3 (Q6IN02 whole entry, looked up): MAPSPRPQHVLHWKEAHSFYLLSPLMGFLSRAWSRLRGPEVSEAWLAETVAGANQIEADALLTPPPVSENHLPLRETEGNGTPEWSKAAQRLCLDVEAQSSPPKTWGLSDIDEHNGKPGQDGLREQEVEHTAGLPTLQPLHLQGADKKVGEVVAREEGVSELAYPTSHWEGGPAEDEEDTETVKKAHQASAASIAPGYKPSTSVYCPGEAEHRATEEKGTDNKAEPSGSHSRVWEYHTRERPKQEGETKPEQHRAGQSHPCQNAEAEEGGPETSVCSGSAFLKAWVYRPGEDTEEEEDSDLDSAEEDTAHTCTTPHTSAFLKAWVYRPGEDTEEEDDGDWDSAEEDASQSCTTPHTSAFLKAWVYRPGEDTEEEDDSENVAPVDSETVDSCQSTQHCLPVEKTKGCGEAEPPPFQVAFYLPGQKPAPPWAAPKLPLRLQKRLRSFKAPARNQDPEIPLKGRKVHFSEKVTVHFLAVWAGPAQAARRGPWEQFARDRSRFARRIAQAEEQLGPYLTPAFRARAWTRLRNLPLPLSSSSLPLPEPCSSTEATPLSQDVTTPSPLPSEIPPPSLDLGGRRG

PEG-3 [3] = biological target: PEG-3 (UniProt Q6IN02); assay: as above; conditions: CREF/GAPDH counter-screens; HeLa PEG-Prom luciferase reporter, overnight, run 2, dose range 1, at 100 µM (top of the series) unless noted
[4] = inhibitors of PAF-induced NF-kB signaling, retest, confirmation, cell-based, GFP fluorescence, single concentration (AID 602472; in the data active means inhibition above about 40%;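 further: stimulus PAF is a Pseudomonas aeruginosa filtrate and not platelet activating factor; plate controls were DMSO wells with stimulus for no effect and unstimulated DMSO wells for full effect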); conditions: KKLEB CF airway cells, overnight, at 5 µM, stronger effect = higher value
[5] = biological target: Tumor necrosis factor receptor superfamily member 10B (Homo sapiens) (UniProt O14763); assay: caspase-8 TRAIL sensitization, hit retest, confirmation, cell-based, NB7+caspase-8, with/without TRAIL, luminescence panel (AID 651596; in the data active means activity above about 50%); conditions: NB7 neuroblastoma + caspase-8, TRAIL sensitization, luminescence viability, with TRAIL, mean of runs, at 10 µM, stronger effect = higher value
Chain of Tumor necrosis factor receptor superfamily member 10B (Homo sapiens) (O14763 whole entry, looked up): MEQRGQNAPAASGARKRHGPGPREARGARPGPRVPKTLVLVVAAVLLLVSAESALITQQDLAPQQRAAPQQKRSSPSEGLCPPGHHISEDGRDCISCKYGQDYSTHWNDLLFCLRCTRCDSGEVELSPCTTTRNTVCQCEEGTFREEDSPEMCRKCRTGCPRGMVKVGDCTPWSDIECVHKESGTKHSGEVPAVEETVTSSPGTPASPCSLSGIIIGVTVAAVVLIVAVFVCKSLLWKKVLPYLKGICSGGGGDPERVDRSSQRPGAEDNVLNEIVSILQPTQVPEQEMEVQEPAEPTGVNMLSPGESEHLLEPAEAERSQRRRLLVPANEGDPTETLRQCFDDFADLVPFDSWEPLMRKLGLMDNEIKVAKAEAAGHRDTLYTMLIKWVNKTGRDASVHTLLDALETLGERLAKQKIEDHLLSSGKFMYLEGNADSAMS

[6] = as above; conditions: NB7 neuroblastoma + caspase-8, without TRAIL, luminescence viability, without TRAIL, mean of runs, at 10 µM
[7] = biological target: Tumor necrosis factor receptor superfamily member 10B (Homo sapiens) (UniProt O14763); assay: TRAIL sensitizers in caspase-8 expressing neuroblastoma cells, dose response, NB7 cells plus caspase-8, luminescence, panel (AID 652002); conditions: NB7 neuroblastoma +caspase-8, TRAIL sensitization, luminescence viability, NB7+Caspase-8, with TRAIL, run 1; at 12.5 µM (top of the series)
[8] = biological target: Tumor necrosis factor receptor superfamily member 10B (Homo sapiens) (UniProt O14763); assay: as above; conditions: NB7 neuroblastoma +caspase-8, TRAIL sensitization, luminescence viability, NB7+Caspase-8, with TRAIL, run 2; at 12.5 µM (top of the series)
[9] = as above; conditions: NB7 neuroblastoma +caspase-8, no TRAIL, compound-alone cytotoxicity counter-screen, luminescence viability, NB7+Caspase-8, run 1; at 12.5 µM (top of the series) unless noted
[10] = as above; conditions: NB7 neuroblastoma +caspase-8, no TRAIL, compound-alone cytotoxicity counter-screen, luminescence viability, NB7+Caspase-8, run 2; at 12.5 µM (top of the series) unless noted
[11] = biological target: COP9 signalosome complex subunit 5 (Homo sapiens) (UniProt Q92905); assay: Csn5 deneddylation inhibitors, confirmation, biochemical, fluorescence polarization, single concentration, SCF-Nedd8OG substrate (AID 720654; in the data active means inhibition above about 50%;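 further: 0% = DMSO with enzyme and 100% = no enzyme wells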); conditions: Csn5 deneddylation of SCF-Nedd8OG, 90 min, at 16.6 µM, stronger effect = higher value
Chain of COP9 signalosome complex subunit 5 (Homo sapiens) (Q92905 whole entry, looked up, one chain of several): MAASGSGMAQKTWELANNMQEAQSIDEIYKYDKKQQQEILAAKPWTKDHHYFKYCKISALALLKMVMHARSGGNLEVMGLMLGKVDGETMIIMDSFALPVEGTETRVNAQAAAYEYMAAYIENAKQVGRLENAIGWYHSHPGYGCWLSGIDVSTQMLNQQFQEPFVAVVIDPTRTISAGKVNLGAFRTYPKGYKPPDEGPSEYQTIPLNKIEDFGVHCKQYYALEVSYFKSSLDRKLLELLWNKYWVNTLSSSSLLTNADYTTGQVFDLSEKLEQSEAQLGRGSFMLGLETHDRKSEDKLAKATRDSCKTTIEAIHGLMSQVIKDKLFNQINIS

[12] = biological target: 72 kDa type IV collagenase (Homo sapiens) (UniProt P08253); assay: MMP-2 protease inhibition counter-screen, confirmation, counter-screen for CSN deneddylation inhibitor project, biochemical, fluorescence, single concentration (AID 720655;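 active means corrected plate-normalized z-score of 5 or more, or -5 or less, or inhibition of 15% or more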;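 further: plate controls were DMSO wells with enzyme for no effect and buffer wells lacking MMP-2 for full effect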); conditions: recombinant MMP-2, FRET substrate fluorescence, 60 min; at 16.6 µM
Chain of 72 kDa type IV collagenase (Homo sapiens) (P08253 whole entry, looked up): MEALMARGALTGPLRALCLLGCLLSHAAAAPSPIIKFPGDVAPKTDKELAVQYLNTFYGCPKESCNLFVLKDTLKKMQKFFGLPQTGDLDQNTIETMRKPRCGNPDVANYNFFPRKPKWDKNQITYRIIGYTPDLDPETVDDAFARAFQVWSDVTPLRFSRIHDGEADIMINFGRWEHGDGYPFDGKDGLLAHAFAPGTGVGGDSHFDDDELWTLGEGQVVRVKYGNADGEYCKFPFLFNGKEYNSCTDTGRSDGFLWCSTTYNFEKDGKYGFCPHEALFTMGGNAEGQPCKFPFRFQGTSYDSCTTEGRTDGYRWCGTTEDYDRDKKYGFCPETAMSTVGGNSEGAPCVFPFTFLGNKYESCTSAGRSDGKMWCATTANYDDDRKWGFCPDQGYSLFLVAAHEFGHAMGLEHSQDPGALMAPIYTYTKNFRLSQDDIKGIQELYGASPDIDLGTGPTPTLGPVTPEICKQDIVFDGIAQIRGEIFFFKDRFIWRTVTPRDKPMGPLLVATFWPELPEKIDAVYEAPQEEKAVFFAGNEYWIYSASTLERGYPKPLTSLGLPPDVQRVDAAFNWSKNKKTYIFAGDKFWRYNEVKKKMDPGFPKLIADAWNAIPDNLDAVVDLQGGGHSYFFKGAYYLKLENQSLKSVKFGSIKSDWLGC

Prothrombin (Bos taurus) = Prothrombin (Bos taurus) (UniProt P00735); assay: bovine thrombin inhibition counter-screen, confirmation, counter-screen for CSN deneddylation inhibitor project, biochemical, fluorescence polarization, single concentration (AID 720656;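 active means inhibition at or above a set limit, with a fluorescence interference ratio between 0.5 and a set maximum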); conditions: bovine thrombin cleavage of Ub4-pepOG, at 16.6 µM, stronger effect = higher value
Chain of Prothrombin (Bos taurus) (P00735 whole entry, looked up): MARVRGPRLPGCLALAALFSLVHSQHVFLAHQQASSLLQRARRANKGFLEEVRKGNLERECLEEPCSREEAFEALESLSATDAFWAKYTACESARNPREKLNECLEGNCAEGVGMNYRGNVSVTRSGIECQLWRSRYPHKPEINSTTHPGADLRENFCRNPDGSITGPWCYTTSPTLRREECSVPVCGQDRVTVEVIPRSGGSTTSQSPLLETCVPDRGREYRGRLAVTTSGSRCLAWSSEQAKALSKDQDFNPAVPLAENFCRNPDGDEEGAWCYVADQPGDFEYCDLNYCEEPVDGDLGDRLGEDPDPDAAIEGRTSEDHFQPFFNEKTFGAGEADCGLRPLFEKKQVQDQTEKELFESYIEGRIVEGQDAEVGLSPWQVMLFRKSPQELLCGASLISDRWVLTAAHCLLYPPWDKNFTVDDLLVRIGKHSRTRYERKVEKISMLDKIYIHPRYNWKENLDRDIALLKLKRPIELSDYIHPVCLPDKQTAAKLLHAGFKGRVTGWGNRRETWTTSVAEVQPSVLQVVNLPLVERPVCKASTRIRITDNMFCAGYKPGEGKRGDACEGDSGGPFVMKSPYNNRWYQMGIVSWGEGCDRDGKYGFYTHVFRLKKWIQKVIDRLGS

Rat fibroblasts (CREF) [13] = assay: Peg3 promoter luciferase inhibitors, potency, dose response, cell-based, HeLa, CREF/GAPDH counter-screen panel (AID 624167); conditions: CREF/GAPDH counter-screens; run 1, dose range 1, at 100 µM (top of the series)
Rat fibroblasts (CREF) [14] = assay: as above; conditions: CREF/GAPDH counter-screens; run 2, dose range 1, at 100 µM (top of the series)
[15] = HIF-2a reporter inhibitor retest, confirmation, luminescence, 786-0 RCC cells (AID 651580;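 active means mean inhibition across four replicates of at least 40 percent at the single tested concentration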); conditions: HIF-2a luciferase reporter luminescence, overnight, at 18.8 µM, stronger effect = higher value
[16] = HIF-1a luciferase reporter signal reduction – MiaPaCa-2 cells, single concentration, counter-screen for HIF-2a inhibitor project, confirmation (AID 651589;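 active means mean inhibition of the reporter signal across four replicates at the single tested dose of 50% or more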); conditions: MiaPaCa-2 HIF-1a luciferase reporter, desferoxamine, overnight; at 18.8 µM; stronger effect = higher value
[17] = inhibitors of PAF-induced NFkB signaling in CF airway cells, dose response, cell-based, uHTS hits, panel, cytotoxicity readout (AID 624344); conditions: CF bronchial epithelial cells, PAF-induced NFkB reporter inhibition, with PAF, run 1; at 79 µM (top of the series) unless noted
[18] = as above; conditions: CF bronchial epithelial cells, PAF-induced NFkB reporter inhibition, with PAF, run 2; at 79 µM (top of the series) unless noted

Structure (SMILES): O=c1[nH]c(=S)[nH]c(O)c1/C=C1\C=Nc2ccccc21
- inhibition [1]: 47.7% (active)
- inhibition (PEG-3 [2]): 73%
- inhibition (PEG-3 [3]): 100% [run 2, dose range 1, at 50 µM]

Structure (SMILES): CC(C)CC1C(=O)N(Cc2cn(Cc3ccco3)nn2)CCS(=O)(=O)N1Cc1ccc(-c2ccc(Cl)c(Cl)c2)cc1 (configuration not stated)
- inhibition [4]: 45.6% (active)

Structure (SMILES): COc1ccc2sc(-c3ccc(S(C)(=O)=O)cc3)c(C#Cc3cncn3C)c2c1
- inhibition [1]: 51.8% (active)
- inhibition (PEG-3 [2]): -25.4%
- inhibition (PEG-3 [3]): 60.8% [run 2, dose range 1, at 50 µM]
- activity [5]: 66.7%
- activity [6]: 34.3%
- activity, % sensitization [7]: 13.3%
- activity, % sensitization [8]: 10.2%
- activity, % sensitization [9]: -20.9%
- activity, % sensitization [10]: -2.18%

Structure (SMILES): O=C(Nc1ccc2oc(-c3ccc4ccccc4c3)nc2c1)c1cccs1
- inhibition [4]: 38.7% (inactive)

Structure (SMILES): COc1ccc2c(c1)c(=Cc1ccc(N(C)C)cc1)c1cc(-c3ccccc3)[n+](C)n12
- inhibition [1]: 97.8% (active)
- inhibition [11]: 65% (active)
- inhibition [12]: 81.7% (active)
- inhibition (Prothrombin (Bos taurus)): 67.8% (active)
- inhibition (PEG-3 [2]): 102%
- inhibition (PEG-3 [3]): 102%
- inhibition (Rat fibroblasts (CREF) [13]): 99.5%
- inhibition (Rat fibroblasts (CREF) [14]): 100%

Structure (SMILES): CC(C)CC1C(=O)N(Cc2cn(CC3CCCCC3)nn2)CCS(=O)(=O)N1Cc1ccc(-c2ccc(Cl)cc2)cc1 (configuration not stated)
- inhibition [4]: 32.8% (inactive)

Structure (SMILES): CN1OC[C@@H]2CN(S(=O)(=O)c3cccc(C(F)(F)F)c3)[C@H](c3ccc(-c4cc5ccccc5o4)cc3)C[C@@H]21
- inhibition [1]: 52.7% (active)
- inhibition [15]: 46.4% (active)
- inhibition [16]: 75.2% (active)
- inhibition (PEG-3 [2]): 60%
- inhibition (PEG-3 [3]): 73.1%
- inhibition (Rat fibroblasts (CREF) [13]): 17%
- inhibition (Rat fibroblasts (CREF) [14]): 24.5%

Structure (SMILES): COc1ccc2[nH]c(=O)c(CN(Cc3cccnc3)S(=O)(=O)c3ccccc3F)cc2c1
- inhibition [1]: 56.7% (active)
- inhibition [4]: 86.3% (active)
- inhibition [17]: 109%
- inhibition [18]: 103%

Structure (SMILES): Cc1ccc(-c2nc3ccccc3[nH]2)cc1NC(=O)c1sc2ccccc2c1Cl
- inhibition [1]: -5.64% (inactive)

Structure (SMILES): Cc1nc(SCC(=O)Nc2cc(C)on2)c2c(C)c(C)sc2n1
- inhibition [1]: 33.6% (inactive)

Structure (SMILES): Cc1ccc(OCC(=O)c2cc(C)n(Cc3ccco3)c2C)c([N+](=O)[O-])n1
- inhibition [1]: 71.5% (active)
- inhibition [15]: 64.6% (active)
- inhibition [16]: 82.9% (active)
- inhibition (PEG-3 [2]): 58%
- inhibition (PEG-3 [3]): 62.9%
- inhibition (Rat fibroblasts (CREF) [13]): -20.4%
- inhibition (Rat fibroblasts (CREF) [14]): -12.2%

Structure (SMILES): c1ccc(C(=NNc2nc3ccccc3s2)c2ccccn2)cc1
- inhibition [1]: 61% (active)
- inhibition (PEG-3 [2]): 101%
- inhibition (PEG-3 [3]): 102%

Structure (SMILES): Cc1nnc(SCC(=O)N2c3ccccc3C(C)(c3ccc(Cl)cc3)CC2(C)C)s1 (configuration not stated)
- inhibition [1]: 38.4% (inactive)

Structure (SMILES): O=C(Nc1cccc(-c2cccc(Cl)c2)c1)C1CCN(C2CCC2)CC1
- inhibition [1]: 92.8% (active)
- inhibition (PEG-3 [2]): 98%
- inhibition (PEG-3 [3]): 98.9%

Structure (SMILES): C=CC[C@@H](CC(=O)N[C@@H](CO)Cc1ccccc1)C(=O)N[C@H](COC(=O)[C@H](CC=C)CC(=O)OC(C)(C)C)Cc1ccccc1
- inhibition [1]: 6.88% (inactive)

Structure (SMILES): CCCc1cc(=O)n2[nH]c(C)c(-c3ccc(Cl)cc3)c2n1
- inhibition [1]: 51.5% (active)
- inhibition (PEG-3 [2]): 94%
- inhibition (PEG-3 [3]): 88.7%

Structure (SMILES): Oc1ccc2ccccc2c1N=Nc1nccs1
- inhibition [1]: 82.7% (active)

Structure (SMILES): CSc1nc(N)c(C#N)c(-c2ccccc2Cl)c1C#N
- inhibition [1]: 70.6% (active)

Structure (SMILES): Cc1c(C(=O)Nc2cccc(Cl)c2)cn2c(nc3ccccc32)c1C#N
- inhibition [1]: 10.5% (inactive)
